Shown are actives, neighbours in structure and some others; about 5% of the full set was active somewhere.
ALR inh – inhibitors of human sulfhydryl oxidase ALR | P55789 | purified ALR, DTT oxidation, H2O2 HRP-luminol luminescence | inhibition, % (no concentration beside the values) | hit rate 3.8% among 290,000 | AID 485317;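 active = mean replicate inhibition above about 79%, with every replicate also reaching it, limit read from the data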
CHT PAM – allosterically activates the human high affinity choline transporter. Q9GZV3. CHT-expressing cells, membrane potential dye, choline EC20; active compounds read high; LV-AA mutant CHT in HEK293 cells. B-score at 10 µM. hit rate 0.49% among 310,000;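 active = initial fluorescence not abnormally high and integrated response B-score, plate-corrected, over 3 SD above library mean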
Target sequence (Q9GZV3 whole entry, looked up): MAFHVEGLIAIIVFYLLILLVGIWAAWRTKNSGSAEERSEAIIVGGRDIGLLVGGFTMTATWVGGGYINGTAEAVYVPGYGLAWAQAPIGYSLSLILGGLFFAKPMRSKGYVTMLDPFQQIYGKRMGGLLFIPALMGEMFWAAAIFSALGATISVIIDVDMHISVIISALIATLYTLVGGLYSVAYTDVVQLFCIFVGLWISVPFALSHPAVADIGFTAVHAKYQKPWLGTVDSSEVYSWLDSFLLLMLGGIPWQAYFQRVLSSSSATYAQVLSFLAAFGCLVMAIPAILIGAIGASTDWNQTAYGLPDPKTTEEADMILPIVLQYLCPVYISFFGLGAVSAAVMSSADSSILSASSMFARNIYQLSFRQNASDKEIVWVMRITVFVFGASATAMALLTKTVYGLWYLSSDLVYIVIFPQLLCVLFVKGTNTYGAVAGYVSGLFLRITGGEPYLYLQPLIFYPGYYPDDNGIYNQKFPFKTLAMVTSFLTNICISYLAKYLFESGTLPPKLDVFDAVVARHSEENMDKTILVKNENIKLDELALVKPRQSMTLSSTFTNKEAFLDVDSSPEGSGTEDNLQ
AI-2 QS modul – Vibrio harveyi AI-2 quorum sensing modulation. hit rate 0.4% among 300,000. Vibrio harveyi JMH597 AI-2 luminescence/OD600 ratio, 9 h; active compounds read low; strain lacks LuxN and CqsS sensors; 0 = neutral-control median. activity change, % at 7.5 µM; in the data active = activity change below about -75%, passing the limit was not always enough;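 also: luminescence divided by OD600 gain over 9 h not by final OD600 alone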
PREPL inh – inhibitors of human prolyl oligopeptidase-like enzyme PREPL; Q4J6C6; recombinant PREPL, fluorescence polarization activity-based probe; inhibition, % at 5.96 µM; hit rate 0.68% among 320,000; AID 2751; in the data active = inhibition above about 43%
CHT block – human CHT choline transport inhibition. Q9GZV3. CHT-expressing cells, membrane potential dye, choline response; active compounds read low. hit rate 0.86% among 310,000. B-score at 10 µM. AID 488975;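 active = B-score over 3 SD under the library average, and starting fluorescence ratio not unusually high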;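 also: choline stimulus applied at its EC90 after an EC20 pre-addition; B-score computed on integrated fluorescence ratio after choline addition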
CHT act confirm – confirmation of human choline transporter (CHT) activators | shares compounds with CHT PAM | CHT-expressing cells, membrane potential dye fluorescence (FDSS); % of choline EC20–EC90 response window; HEK293 expressing CHT LV-AA mutant; choline added at its EC20 | activation, % at 10 µM | hit rate 91% among 2,500 | AID 504833;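 active = primary screen active, with duplicate mean activation above negative control mean plus 3 SD, cut at about 11% in these data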
HEK293 MP dye – activity in parental HEK293 cells lacking CHT | shares compounds with CHT PAM | membrane potential dye fluorescence (FDSS); measured after EC20 choline addition | ratio readout change at 10 µM, hits read low | hit rate 62% among 2,500 | AID 623908;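 active = duplicate-averaged ratio beyond 3 SD from buffer wells, up or down, though filed actives are nearly all decreases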
Hits are given with their value.

For Cc1cc(C)n2c(Nc3ccc4c(c3)OCCO4)c(-c3ccccc3)nc2n1 the results were ALR inh inactive, CHT PAM 11, AI-2 QS modul inactive, PREPL inh inactive, CHT block inactive, CHT act confirm 14 and HEK293 MP dye -34.
Screening Cc1ccnc2nc(C(=O)Nc3nccs3)nn12 returned ALR inh inactive, CHT PAM inactive, AI-2 QS modul inactive, PREPL inh inactive, CHT block inactive, CHT act confirm 40 and HEK293 MP dye inactive.
Screening CCN(CC)C1=CC(=[N+]2CCCC2)CC(C)(C)C1 returned ALR inh inactive, CHT PAM inactive, AI-2 QS modul inactive, PREPL inh inactive, CHT block inactive, CHT act confirm 46 and HEK293 MP dye inactive.
`Cc1ccc(CN2CCCC(CO)(Cc3ccccc3C)C2)s1` (stereo unspecified) gave ALR inh inactive, CHT PAM inactive, AI-2 QS modul inactive, PREPL inh inactive and CHT block inactive.
Cc1ccc(C)c(OC(=O)C2CSC3(C)CCC(=O)N23)c1C (stereo unspecified) was read as ALR inh inactive and PREPL inh inactive.
For O=C(COC(=O)c1ccc2c(=O)n3c(nc2c1)CCC3)NC1CCS(=O)(=O)C1 (stereo unspecified) the results were ALR inh inactive, CHT PAM inactive, AI-2 QS modul inactive, PREPL inh inactive, CHT block inactive, CHT act confirm 40 and HEK293 MP dye -48.
For CC1(C)CC(N2CCN(c3ccccc3)CC2)=CC(=[N+]2CCCC2)C1 the results were ALR inh inactive, CHT PAM inactive, AI-2 QS modul inactive, PREPL inh inactive, CHT block inactive, CHT act confirm 41 and HEK293 MP dye inactive.
CCOC(=O)c1sc(=S)n(-c2ccc(OC)cc2)c1N was read as CHT PAM inactive, AI-2 QS modul inactive, PREPL inh inactive, CHT block inactive, CHT act confirm 13 and HEK293 MP dye inactive.
`O=C(O)c1ccc2nc(-c3ccccc3)sc2c1` gave CHT PAM inactive, AI-2 QS modul inactive, PREPL inh inactive and CHT block inactive.
`CC(=O)CCc1ccc(OCCCCN2CCC(Cc3ccccc3)CC2)cc1` gave ALR inh inactive, CHT PAM inactive, AI-2 QS modul inactive, PREPL inh inactive, CHT block inactive, CHT act confirm 15 and HEK293 MP dye -26.
Screening COc1ccc(CCN2C(=O)c3ccccc3NC2c2cc(Cl)c(O)c(OC)c2)cc1 (stereo unspecified) returned ALR inh inactive, CHT PAM 8.3, AI-2 QS modul inactive, PREPL inh inactive, CHT block inactive, CHT act confirm 24 and HEK293 MP dye inactive.
For CN(C)c1cc[n+](Cc2c(Cl)cccc2Cl)cc1 the results were CHT PAM 6.8, AI-2 QS modul inactive, PREPL inh inactive, CHT block inactive, CHT act confirm 43 and HEK293 MP dye -46.
CCCCCCSc1cc(-c2nc3ccc(C)cn3c2NCc2ccccc2)ccc1OC was read as ALR inh inactive, CHT PAM inactive, AI-2 QS modul inactive, PREPL inh inactive and CHT block inactive.
For COc1cccc(NC(=O)C(Sc2nnc(Nc3ccccc3C)s2)c2ccccc2)c1 (stereo unspecified) the results were ALR inh inactive, CHT PAM inactive, AI-2 QS modul inactive, PREPL inh inactive and CHT block inactive.
Screening CN(C)C=Nc1c(C(=O)c2ccccc2)sc2nccc(N(C)C)c12 returned ALR inh inactive, CHT PAM inactive, AI-2 QS modul inactive, PREPL inh inactive and CHT block inactive.
`O=C(NC1CCCCC1)C(c1ccco1)N(Cc1cccnc1)C(=O)C1COc2ccccc2O1` (stereo unspecified) gave ALR inh inactive, CHT PAM inactive, AI-2 QS modul inactive, PREPL inh inactive, CHT block inactive, CHT act confirm 13 and HEK293 MP dye inactive.
Cc1cc(C)cc(N(CCC#N)C(=O)COC(=O)Cn2[nH]c(=O)c3ccccc3c2=O)c1 was read as ALR inh inactive and PREPL inh inactive.
COc1ccc(NC(=O)C2CC(c3ccccc3O)=NO2)cc1OC (stereo unspecified) was read as ALR inh inactive, CHT PAM inactive, AI-2 QS modul inactive, PREPL inh inactive and CHT block inactive.
`Cc1cccc(N2CCN(C(c3ccncc3)c3nnnn3C(C)(C)C)CC2)c1C` (stereo unspecified) gave ALR inh inactive, CHT PAM inactive, AI-2 QS modul inactive, PREPL inh inactive, CHT block inactive, CHT act confirm 29 and HEK293 MP dye inactive.
`CCN(CC)c1ccc(NC(=O)Nc2ccccc2C(F)(F)F)cc1` gave ALR inh inactive, CHT PAM inactive, AI-2 QS modul inactive, PREPL inh inactive and CHT block inactive.
For CC(C)C(=O)N1CCC2(CC1)Oc1ccc(Cl)cc1C(=O)C21CC(c2ccccc2)=NO1 (stereo unspecified) the results were ALR inh inactive, CHT PAM inactive, AI-2 QS modul inactive, PREPL inh inactive, CHT block inactive, CHT act confirm inactive and HEK293 MP dye inactive.
For Cc1nnc(Nc2ccc3c(c2)ncn3C)c2ccccc12 the results were ALR inh inactive, CHT PAM inactive, AI-2 QS modul inactive, PREPL inh inactive, CHT block inactive, CHT act confirm 33 and HEK293 MP dye -47.
`COc1cccc(C2=CC(c3ccccc3)n3nnnc3N2)c1` (stereo unspecified) gave ALR inh inactive, CHT PAM inactive, AI-2 QS modul inactive, PREPL inh inactive and CHT block inactive.
For CN(C)C1=NC[C@H](Cc2ccccc2)N1CCCCc1ccccc1 the results were ALR inh inactive, CHT PAM inactive, PREPL inh inactive, CHT block inactive, CHT act confirm 16 and HEK293 MP dye inactive.
Screening COc1cc(OC)c(OC)cc1/C=N/NC(=O)C[n+]1ccccc1 returned ALR inh inactive, CHT PAM inactive, AI-2 QS modul inactive, PREPL inh inactive, CHT block inactive, CHT act confirm 51 and HEK293 MP dye -42.
Screening CCCCNC(=O)Cn1c(=O)c2c(ncn2CCC(C)C)n(Cc2ccccc2)c1=O returned ALR inh inactive, CHT PAM inactive, AI-2 QS modul inactive, PREPL inh inactive and CHT block inactive.
For CCn1c(CNC(=O)c2cccs2)nnc1SCC(=O)Nc1cc(Cl)ccc1C the results were ALR inh inactive, CHT PAM inactive, AI-2 QS modul inactive, PREPL inh inactive and CHT block inactive.

Source: PubChem BioAssay (several laboratories)
